Test results as given in PubChem BioAssay.
The source made the active and inactive calls. Unless noted, how the calls were made is not given here.

Tests used:
[1] = compounds binding Alexa647 anti-His antibody – biochemical, small-molecule microarray, 635 nm fluorescence, artefact control for SMM control protein annotation, primary screen (AID 1128); conditions: higher = more signal;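 further: score merges feature fluorescence with signal-to-noise for each printed compound spot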
[2] = test system: Human papillomavirus type 1a E7 protein (residues 1-88); assay: HPV1a E7 small-molecule binders, primary screen, biochemical, small-molecule microarray, residues 1-88, 635 nm (AID 1129); conditions: small-molecule microarray binding, fluorescence 635 nm; higher = more signal
[3] = molecular target: Focal adhesion kinase 1 (Homo sapiens) (UniProt Q05397); assay: PTK2 protein binding on printed compound slides – biochemical, small-molecule microarray, 635/667 nm fluorescence, BSA, DTT, primary screen (AID 1130); conditions: 635 nm fluorescence, higher = more signal;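 further: composite of spot emission at 667 nm and signal to noise over triplicate slides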
[4] = test system: Fibrinogen (Alexa647-labelled); assay: Alexa647-fibrinogen binding to printed small molecules – biochemical, small-molecule microarray, 635/667 nm fluorescence, artefact control for SMM control-protein annotation, profiling panel (AID 1131); conditions: fibrinogen-A647 binding fluorescence, higher = more signal;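 further: z-score merges 667 nm fluorescence with per-spot signal-to-noise over triplicate slides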
[5] = molecular target: Follistatin (Homo sapiens) (UniProt P19883); assay: FST protein binding to printed compounds – biochemical, small-molecule microarray, 635/667 nm fluorescence, primary screen (AID 1132); conditions: 635 nm fluorescence, higher = more signal
[6] = molecular target: Fibroblast growth factor 2 (Homo sapiens) (UniProt P09038); assay: basic fibroblast growth factor binding to printed compounds – biochemical, small-molecule microarray, 635/667 nm fluorescence, primary screen (AID 1133); conditions: FGF2, fluorescence 635/667, higher = more signal
[7] = JC-1 mitochondrial potential readout, lung cancer cells – cell-based, A549, JC-1 fluorescence, basal, 24 h, 100 nL, profiling panel (AID 1138); conditions: higher = more signal;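 further: A549 lung adenocarcinoma cells under basal conditions with no added stimulus; test concentration not given here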
[8] = test system: Lefty1; assay: Lefty1 protein binding to printed compounds – biochemical, small-molecule microarray, 635/667 nm fluorescence, primary screen (AID 1139); conditions: fluorescence 635/667, higher = more signal
[9] = test system: wheat germ agglutinin (Triticum aestivum), Alexa647-labelled; assay: Alexa647-WGA lectin binding to printed small molecules – biochemical, small-molecule microarray, 635/667 nm fluorescence, artefact control for SMM control-protein annotation, profiling panel (AID 1140); conditions: WGA-A647 binding, 635 nm fluorescence, higher = more signal;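 further: score merges 667 nm feature emission with signal to noise over triplicate slides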
[10] = molecular target: Luciferin 4-monooxygenase (Photinus pyralis) (UniProt P08659); assay: inhibition of purified Photinus pyralis luciferase – biochemical, luminescence, purified enzyme, 2006 set, primary screen (AID 1141); conditions: purified firefly luciferase, SteadyGlo luminescence, 30 min; higher = more signal, called active from +8 up or from −8 down;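 further: cell-free assay with purified firefly luciferase at 100 ng per well in PBS; test concentration not given here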
[11] = test system: Wnt5a (protein binding on small-molecule microarray); assay: small molecules binding Wnt5a protein – biophysical, small-molecule microarray, 635/667 nm fluorescence, primary screen (AID 1142); conditions: 635 nm fluorescence, higher = more signal;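 further: fluorescence read at 667 nm with signal to noise per printed feature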
[12] = ATP-based viability of Huh7 replicon cells – cell-based, CellTiter-Glo luminescence, basal, 48 h, cytotoxicity control for HCV replication inhibitor project, primary screen (AID 1143); conditions: higher = more signal, called active from +8 up or from −8 down;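 further: Huh7 hepatoma cells carrying a hepatitis C replication reporter with no stimulus; test concentration not given here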
[13] = Pseudomonas biofilm growth suppression – PAO1 strain, BacTiter-Glo luminescence, LB-PBS, primary screen (AID 1144); conditions: P. aeruginosa PAO1 biofilm, 12 h, higher = more signal
[14] = basal CRE-LacZ reporter activity in PC12 – cell-based, unstimulated, primary screen (AID 1145); conditions: no forskolin, luminescence, 4.5 h, higher = more signal, called active from +8 up or from −8 down
[15] = forskolin-driven CRE-LacZ activity in PC12 – cell-based, CRE-LacZ reporter, forskolin-stimulated, primary screen (AID 1146); conditions: luminescence, 4.5 h, higher = more signal, called active from +8 up or from −8 down;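 further: PC12 cells with 6xCRE LacZ reporter stimulated by forskolin 10 µM; beta-galactosidase reporter signal reflecting CREB driven transcription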
[16] = molecular target: Streptavidin (Streptomyces avidinii) (UniProt P22629); assay: compounds binding control protein streptavidin – biophysical, small-molecule microarray, 635/667 nm fluorescence, artefact control for SMM compound annotation, primary screen (AID 1147); conditions: higher = more signal;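 further: signal reflects streptavidin binding to arrayed compounds as a control protein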
[17] = probe aInhba binding on compound microarray – biochemical, small-molecule microarray, 635/667 nm fluorescence, primary screen (AID 1148); conditions: higher = more signal;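 further: score merges 667nm spot fluorescence with signal-to-noise for antibody binding to printed compounds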
[18] = molecular target: Torsin-1A (Homo sapiens) (UniProt O14656); assay: TOR1A wild-type binding on microarray – cell lysate, small-molecule microarray, lysate, 635/667 nm, primary screen (AID 1149); conditions: COS7 hTOR1A-WT lysate, 635 nm fluorescence, higher = more signal
[19] = molecular target: Torsin-1A (Homo sapiens) (UniProt O14656); assay: torsin A mutant lysate binding on microarrays – cell lysate, small-molecule microarray, COS7 lysate, 635/667 nm fluorescence, primary screen (AID 1150); conditions: COS7 hTOR1A mutant lysate, 635 nm fluorescence, higher = more signal;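 further: score pools 667 nm emission and signal to noise measuring lysate protein binding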
[20] = test system: Sonic hedgehog protein (Shh); assay: Sonic hedgehog microarray binding compounds – biochemical, small-molecule microarray, 635/667 nm fluorescence, primary screen (AID 1151); conditions: 635 nm fluorescence, higher = more signal;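 further: Shh protein binding to compounds spotted on small-molecule microarray slides; score combines spot fluorescence intensity with signal-to-noise across triplicate slides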

Fibroblast growth factor 2 (Homo sapiens), sequence (P09038 whole entry, looked up): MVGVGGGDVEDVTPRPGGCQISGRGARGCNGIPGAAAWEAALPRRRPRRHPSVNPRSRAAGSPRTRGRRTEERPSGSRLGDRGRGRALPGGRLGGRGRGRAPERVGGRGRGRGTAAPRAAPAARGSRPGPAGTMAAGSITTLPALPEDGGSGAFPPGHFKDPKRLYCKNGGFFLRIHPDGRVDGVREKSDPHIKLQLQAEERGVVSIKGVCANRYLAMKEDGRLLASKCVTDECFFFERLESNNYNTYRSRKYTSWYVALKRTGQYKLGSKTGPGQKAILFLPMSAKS
Luciferin 4-monooxygenase (Photinus pyralis), sequence (P08659 whole entry, looked up): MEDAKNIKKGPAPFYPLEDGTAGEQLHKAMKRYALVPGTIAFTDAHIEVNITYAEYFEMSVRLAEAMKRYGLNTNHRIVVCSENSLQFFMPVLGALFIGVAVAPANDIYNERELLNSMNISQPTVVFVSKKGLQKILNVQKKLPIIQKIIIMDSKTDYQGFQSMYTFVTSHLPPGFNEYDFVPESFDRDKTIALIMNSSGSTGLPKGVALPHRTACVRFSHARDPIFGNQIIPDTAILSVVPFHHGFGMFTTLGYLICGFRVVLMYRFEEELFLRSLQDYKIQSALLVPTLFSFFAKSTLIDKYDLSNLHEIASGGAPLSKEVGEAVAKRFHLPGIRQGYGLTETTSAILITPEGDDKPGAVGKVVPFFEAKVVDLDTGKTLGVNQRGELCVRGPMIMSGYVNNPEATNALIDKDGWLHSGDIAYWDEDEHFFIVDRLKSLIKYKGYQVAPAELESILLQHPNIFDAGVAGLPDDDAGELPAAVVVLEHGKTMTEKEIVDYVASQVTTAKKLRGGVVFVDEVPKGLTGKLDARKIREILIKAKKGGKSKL
Focal adhesion kinase 1 (Homo sapiens), sequence (Q05397 whole entry, looked up): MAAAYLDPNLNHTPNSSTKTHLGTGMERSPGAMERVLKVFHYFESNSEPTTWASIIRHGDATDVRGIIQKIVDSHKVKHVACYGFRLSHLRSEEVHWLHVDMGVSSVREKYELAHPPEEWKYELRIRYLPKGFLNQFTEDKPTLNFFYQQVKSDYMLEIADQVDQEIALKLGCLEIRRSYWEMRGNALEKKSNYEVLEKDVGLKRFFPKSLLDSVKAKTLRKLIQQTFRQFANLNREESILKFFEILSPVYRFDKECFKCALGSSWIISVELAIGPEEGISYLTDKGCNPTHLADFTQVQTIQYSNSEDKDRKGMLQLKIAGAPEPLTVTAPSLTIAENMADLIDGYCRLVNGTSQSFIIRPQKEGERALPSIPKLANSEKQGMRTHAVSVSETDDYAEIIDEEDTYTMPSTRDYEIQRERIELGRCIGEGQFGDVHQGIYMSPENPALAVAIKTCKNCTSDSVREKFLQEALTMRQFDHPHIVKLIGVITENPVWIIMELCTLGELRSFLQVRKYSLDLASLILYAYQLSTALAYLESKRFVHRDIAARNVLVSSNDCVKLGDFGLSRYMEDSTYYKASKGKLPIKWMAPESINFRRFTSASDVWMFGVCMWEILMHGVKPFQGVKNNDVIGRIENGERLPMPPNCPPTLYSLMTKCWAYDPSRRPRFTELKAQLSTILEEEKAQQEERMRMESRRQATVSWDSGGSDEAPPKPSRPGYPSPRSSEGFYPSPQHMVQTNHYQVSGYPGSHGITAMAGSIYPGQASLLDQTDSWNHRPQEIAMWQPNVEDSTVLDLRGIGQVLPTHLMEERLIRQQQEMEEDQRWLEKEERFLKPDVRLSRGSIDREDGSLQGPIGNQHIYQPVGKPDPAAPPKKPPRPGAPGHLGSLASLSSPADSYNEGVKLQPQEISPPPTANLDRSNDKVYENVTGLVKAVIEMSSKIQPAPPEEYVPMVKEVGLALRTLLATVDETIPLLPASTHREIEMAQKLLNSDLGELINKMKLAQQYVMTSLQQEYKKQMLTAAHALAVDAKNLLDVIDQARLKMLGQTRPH
Torsin-1A (Homo sapiens), sequence (O14656 whole entry, looked up): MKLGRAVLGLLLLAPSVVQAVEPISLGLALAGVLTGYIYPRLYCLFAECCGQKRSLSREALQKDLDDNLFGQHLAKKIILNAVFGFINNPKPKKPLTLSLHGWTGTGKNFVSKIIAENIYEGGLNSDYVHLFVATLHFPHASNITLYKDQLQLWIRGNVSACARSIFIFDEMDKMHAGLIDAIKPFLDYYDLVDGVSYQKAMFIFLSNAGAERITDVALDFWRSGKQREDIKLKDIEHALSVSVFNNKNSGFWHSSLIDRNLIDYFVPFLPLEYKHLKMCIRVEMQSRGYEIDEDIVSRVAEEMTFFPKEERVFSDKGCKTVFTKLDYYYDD
Streptavidin (Streptomyces avidinii), sequence (P22629 whole entry, looked up): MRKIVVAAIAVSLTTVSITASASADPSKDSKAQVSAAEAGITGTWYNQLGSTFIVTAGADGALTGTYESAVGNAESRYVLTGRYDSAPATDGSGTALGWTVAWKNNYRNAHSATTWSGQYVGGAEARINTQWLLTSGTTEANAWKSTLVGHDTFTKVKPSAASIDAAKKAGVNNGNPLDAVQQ
Follistatin (Homo sapiens), sequence (P19883 whole entry, looked up): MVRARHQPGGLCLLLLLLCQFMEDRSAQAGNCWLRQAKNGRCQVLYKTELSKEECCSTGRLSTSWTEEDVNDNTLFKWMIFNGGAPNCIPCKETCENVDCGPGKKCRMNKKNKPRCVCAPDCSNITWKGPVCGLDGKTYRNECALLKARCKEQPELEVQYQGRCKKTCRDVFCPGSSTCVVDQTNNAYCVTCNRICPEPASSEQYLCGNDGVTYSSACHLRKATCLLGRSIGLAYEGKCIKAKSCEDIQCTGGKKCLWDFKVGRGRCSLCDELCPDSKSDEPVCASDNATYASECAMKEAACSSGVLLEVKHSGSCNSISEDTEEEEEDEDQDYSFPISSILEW

Row | SMILES | composite z-score [1] | composite z-score [2] | composite z-score [3] | composite z-score [4] | composite z-score [5] | composite z-score [6] | z-score [7] | composite z-score [8] | composite z-score [9] | z-score [10] | composite z-score [11] | z-score [12] | z-score [13] | z-score [14] | z-score [15] | composite z-score [16] | composite z-score [17] | composite z-score [18] | composite z-score [19] | composite z-score [20]
1 | Cc1cc2c(nc1C)CCCN2CC(O)CN1CCN(C)CC1 (stereo not given) | 1.51 | 0.1 | 0.648 | -0.702 | 0.936 | 0.688 | 0.63 | 0.409 | 1.02 | 0.246 (inactive) | -0.168 | -1.28 (inactive) | 0.816 (inactive) | -0.613 (inactive) | -0.91 (inactive) | 0.549 | 0.198 | 0.679 | 0.528 | 0.672
2 | COC(=O)C1(C)C=C2C(=C(c3ccccc3)C(=O)C2C)CN1 (stereo not given) | 1.57 | 0.0147 | 0.0183 | 0.494 | -0.882 | -0.253 | -0.353 | -1.5 | 0.264 | 1.89 (inactive) | 0.0106 | -0.266 (inactive) | -0.426 (inactive) | 0.593 (inactive) | -0.0287 (inactive) | -0.153 | 0.12 | -0.366 | -0.367 | -0.593
3 | CC(C)CON=C1C[C@@H](O)[C@@H](O)[C@@H]2[C@@H]3C(=O)N(Cc4ccccc4)C(=O)[C@@H]3CC[C@@H]12 | 0.705 | 0.633 | 0.528 | -0.598 | -0.163 | 0.239 | -0.762 | 0.516 | 0.0615 | 1.12 (inactive) | 0.0819 | 0.674 (inactive) | 0.579 (inactive) | -0.203 (inactive) | 0.462 (inactive) | -0.354 | -0.071 | 0.407 | 0.16 | 0.305
4 | CC(=O)OC[C@H]1O[C@H](CCON=C[C@@H](C)[C@H](OCc2ccccc2)C(C)C)C=C[C@@H]1OC(C)=O | -0.508 | 0.193 | -0.101 | 0.797 | 0.319 | 0.274 | -0.808 | 0.325 | 0.156 | 1.26 (inactive) | -0.0629 | -0.305 (inactive) | 0.0966 (inactive) | 1.16 (inactive) | 0.598 (inactive) | 0.133 | -0.199 | 0.658 | 0.284 | 0.372
5 | COC(=O)[C@@H]1CCCN1C(=O)[C@@H](C)CO | 0.933 | 1.16 | 0.21 | 0.868 | 0.473 | 0.723 | -1.29 | 0.29 | 1.15 | 0.09 (inactive) | 0.111 | -2.44 (inactive) | -0.985 (inactive) | -0.347 (inactive) | -0.397 (inactive) | 0.746 | -0.183 | 1.26 | 0.546 | 0.202
6 | CCN1C(=O)[C@H]2[C@H]3[C@H](O)[C@H](O)CC(=NO[C@@H]4O[C@H](CO)[C@@H](O)[C@H](O)[C@H]4O)[C@@H]3CC[C@H]2C1=O | -0.0636 | -1.45 | -0.41 | -2.56 | 0.477 | 0.0724 | 0.459 | 0.232 | 0.714 | -0.156 (inactive) | -0.215 | 0.499 (inactive) | 0.00567 (inactive) | -0.925 (inactive) | -0.951 (inactive) | -0.933 | -0.249 | 1.47 | -0.213 | 0.365
7 | COCCOC(=O)N1C(=O)[C@@]2(c3cc(C#CCNC(N)=O)ccc31)[C@H](c1ccccc1OCCO)N1[C@H](c3ccccc3)[C@H](c3ccccc3)OC(=O)[C@H]1[C@@H]2C(=O)N1CCN(c2ncccn2)CC1 | 1.94 | 0.74 | 0.491 | 0.714 | 0.705 | 1.55 | -1.08 | 0.296 | 0.727 | -1.9 (inactive) | 0.734 | -1.96 (inactive) | -0.897 (inactive) | -0.465 (inactive) | 2.16 (inactive) | 0.29 | 0.0497 | 0.303 | 0.923 | 0.966
8 | CO[C@H]1COC(=O)[C@@H]2CCCN2C(=O)[C@@H](C)COC(=O)CC=C[C@@H]1C | 1.42 | -0.217 | -0.114 | 0.112 | 1.02 | 1.46 | -0.409 | 0.898 | -0.114 | 1.29 (inactive) | 0.055 | 0.321 (inactive) | -0.556 (inactive) | -0.892 (inactive) | -0.0307 (inactive) | 0.457 | -0.0136 | 1.24 | 0.219 | 2.14
9 | Cc1ccc(C2CC=C(C(=O)O)CN2S(=O)(=O)c2ccc(C)cc2)cc1 (stereo not given) | 1.26 | 1.17 | 0.286 | 0.566 | 0.158 | 0.0208 | -1.23 | 0.0504 | 0.718 | 1.64 (inactive) | 0.212 | 0.0273 (inactive) | -0.119 (inactive) | -0.378 (inactive) | 0.707 (inactive) | 0.169 | -0.024 | 0.427 | 0.426 | -0.065
10 | CC(=O)C[C@H](O)[C@@H](NC(=O)OC(C)(C)C)C(C)C | -0.0599 | -1.54 | -0.352 | -0.454 | -0.118 | -0.312 | -0.824 | 0.304 | -0.644 | 0.364 (inactive) | -0.388 | -2.64 (inactive) | -1.13 (inactive) | 0.288 (inactive) | 1.01 (inactive) | -0.3 | -0.0963 | -1.05 | -0.657 | 0.347
